Data as given in PubChem BioAssay (NCI).
Compounds without any hit were thinned out: in the full panel of roughly 79,000, 15% have a hit. A number with no mark means an inactive call. The source made the active and inactive calls. No stated cut-off is given here; in the data, active means growth inhibition above about 70%; inactive means the rest.

Key:
[1] = NCI Yeast Anticancer Drug Screen. Data for the rad50 strain (AID 155);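 further: 0% = growth of vehicle-only cultures of the same strain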; conditions: S. cerevisiae rad50 strain growth inhibition, active compounds read high
In short: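 Readout: growth inhibition relative to vehicle-treated cultures. Compound exposure was carried out in a genetically defined yeast strain deficient in DNA damage repair.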

[2] = NCI Yeast Anticancer Drug Screen. Data for the mec2-1 strain (AID 157); conditions: S. cerevisiae mec2-1 strain, active compounds read high
In short: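 Using mec2-1 yeast: add compound, measure growth, express inhibition versus vehicle-treated cultures.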

[3] = NCI Yeast Anticancer Drug Screen. Data for the sgs1 mgt1 strain (AID 161);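 further: 0% = growth of cultures given vehicle only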; conditions: S. cerevisiae sgs1 mgt1 strain, active compounds read high
In short: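 Growth of a repair-deficient yeast mutant was monitored after compound treatment and expressed as inhibition relative to vehicle-treated cultures.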

[4] = NCI Yeast Anticancer Drug Screen. Data for the cln2 rad14 strain (AID 165);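 further: 0% = growth equal to vehicle treated cultures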; conditions: S. cerevisiae cln2 rad14 strain, active compounds read high
In short: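 Yeast strain cln2 rad14, bearing defects in cell cycle control and DNA repair, serves as the test system; values reflect growth inhibition compared with vehicle.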

[5] = NCI Yeast Anticancer Drug Screen. Data for the bub3 strain (AID 167); conditions: S. cerevisiae bub3 mutant strain, active compounds read high
In short: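 Readout: yeast growth inhibition, expressed relative to vehicle-only wells. The test organism is a mutant strain from a panel with lesions in DNA repair or checkpoint genes.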

[6] = NCI Yeast Anticancer Drug Screen. Data for the mlh1 rad18 strain (AID 175); conditions: S. cerevisiae mlh1 rad18 strain growth inhibition, active compounds read high
In short: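 Steps: expose repair-defective yeast to compound; measure growth; express inhibition against vehicle-treated controls.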

[7] = at 5.0 µM (retest, dose inferred, filed as 0.5)
[8] = at 50.0 µM (retest, dose inferred, filed as 5.0)

In the case of CC(=O)Nc1ccc(S(=O)(=O)N/N=C/c2cc(I)cc([N+](=O)[O-])c2O)cc1, the growth inhibition [1, 7] was 9%, the growth inhibition [1, 8] was 71% (active) and the growth inhibition ([1]; at 50.0 µM) was 89% (active). The growth inhibition [2, 7] was 10%, the growth inhibition [2, 8] was 81% (active) and the growth inhibition ([2]; at 50.0 µM) was 81.5% (active). The growth inhibition [3, 7] was 14%, the growth inhibition [3, 8] was 69% and the growth inhibition ([3]; at 50.0 µM) was 89.7% (active). For the same compound, the growth inhibition [4, 7] was 1%, the growth inhibition [4, 8] was 35% and the growth inhibition ([4]; at 50.0 µM) was 83.1% (active). The growth inhibition [5, 7] was 1%, the growth inhibition [5, 8] was 47% and the growth inhibition ([5]; at 50.0 µM) was 70.5% (active). The growth inhibition [6, 7] was 12%, the growth inhibition [6, 8] was 72% (active) and the growth inhibition ([6]; at 50.0 µM) was 94.3% (active).
In the case of O=C1c2ccccc2CC(Br)c2ccccc21 (stereo not given), the growth inhibition [1, 7] was -2%, the growth inhibition [1, 8] was 97% (active) and the growth inhibition ([1]; at 50.0 µM) was 97.2% (active). The growth inhibition [2, 7] was -4%, the growth inhibition [2, 8] was 94% (active) and the growth inhibition ([2]; at 50.0 µM) was 27.4%. For the same compound, the growth inhibition [3, 7] was 3%, the growth inhibition [3, 8] was 94% (active) and the growth inhibition ([3]; at 50.0 µM) was 81.8% (active). For the same compound, the growth inhibition [4, 7] was -77%, the growth inhibition [4, 8] was 80% (active) and the growth inhibition ([4]; at 50.0 µM) was 1.7%. For the same compound, the growth inhibition [5, 7] was -10%, the growth inhibition [5, 8] was -3% and the growth inhibition ([5]; at 50.0 µM) was 42.5%. The growth inhibition [6, 7] was 1%, the growth inhibition [6, 8] was 98% (active) and the growth inhibition ([6]; at 50.0 µM) was 97.7% (active).
In the case of O=[N+]([O-])c1ccc2c(c1)CCc1ccccc1-2, the growth inhibition [1, 7] was 10%, the growth inhibition [1, 8] was 77% (active) and the growth inhibition ([1]; at 50.0 µM) was 52.6%. For the same compound, the growth inhibition [2, 7] was -18%, the growth inhibition [2, 8] was 37% and the growth inhibition ([2]; at 50.0 µM) was -2.75%. The growth inhibition [3, 7] was 12%, the growth inhibition [3, 8] was 75% (active) and the growth inhibition ([3]; at 50.0 µM) was 76.6% (active). The growth inhibition [4, 7] was -1%, the growth inhibition [4, 8] was 33% and the growth inhibition ([4]; at 50.0 µM) was 9.4%. The growth inhibition [5, 7] was -15%, the growth inhibition [5, 8] was 78% (active) and the growth inhibition ([5]; at 50.0 µM) was 20.4%. For the same compound, the growth inhibition [6, 7] was 16%, the growth inhibition [6, 8] was 89% (active) and the growth inhibition ([6]; at 50.0 µM) was 68.7%.
In the case of O=C1C(=O)c2ccccc2C(O)=C1Sc1ccccc1, the growth inhibition [1, 7] was 23%, the growth inhibition [1, 8] was 92% (active) and the growth inhibition ([1]; at 50.0 µM) was 95.2% (active). The growth inhibition [2, 7] was 20%, the growth inhibition [2, 8] was 89% (active) and the growth inhibition ([2]; at 50.0 µM) was 92.4% (active). For the same compound, the growth inhibition [3, 7] was 44%, the growth inhibition [3, 8] was 95% (active) and the growth inhibition ([3]; at 50.0 µM) was 95% (active). The growth inhibition [4, 7] was 41%, the growth inhibition [4, 8] was 88% (active) and the growth inhibition ([4]; at 50.0 µM) was 79.3% (active). The growth inhibition [5, 7] was 15%, the growth inhibition [5, 8] was 94% (active) and the growth inhibition ([5]; at 50.0 µM) was 93.7% (active). The growth inhibition [6, 7] was 34%, the growth inhibition [6, 8] was 93% (active) and the growth inhibition ([6]; at 50.0 µM) was 95.5% (active).
For O=C(Nc1ccccc1)OC1CCCC1, the growth inhibition [1, 7] was 19%, the growth inhibition [1, 8] was 94% (active) and the growth inhibition ([1]; at 50.0 µM) was 85.5% (active). For the same compound, the growth inhibition [2, 7] was 11%, the growth inhibition [2, 8] was 88% (active) and the growth inhibition ([2]; at 50.0 µM) was 11.8%. The growth inhibition [3, 7] was 12%, the growth inhibition [3, 8] was 92% (active) and the growth inhibition ([3]; at 50.0 µM) was 81.2% (active). The growth inhibition [4, 7] was 8%, the growth inhibition [4, 8] was 28% and the growth inhibition ([4]; at 50.0 µM) was -3.85%. For the same compound, the growth inhibition [5, 7] was 6%, the growth inhibition [5, 8] was 90% (active) and the growth inhibition ([5]; at 50.0 µM) was 50.1%. For the same compound, the growth inhibition [6, 7] was 12%, the growth inhibition [6, 8] was 94% (active) and the growth inhibition ([6]; at 50.0 µM) was 82.8% (active).
Work on CNC(=O)NN(C)C=O yielded a growth inhibition [1, 7] of 0%, a growth inhibition [1, 8] of 2% and a growth inhibition ([1]; at 50.0 µM) of -12.1%. For the same compound, the growth inhibition [2, 7] was 4%, the growth inhibition [2, 8] was 2% and the growth inhibition ([2]; at 50.0 µM) was 45.5%. It also gave a growth inhibition [3, 7] of 2%, a growth inhibition [3, 8] of 1% and a growth inhibition ([3]; at 50.0 µM) of -7.95%. It also gave a growth inhibition [4, 7] of -2%, a growth inhibition [4, 8] of -4% and a growth inhibition ([4]; at 50.0 µM) of 12.1%. The growth inhibition [5, 7] was -2%, the growth inhibition [5, 8] was -5% and the growth inhibition ([5]; at 50.0 µM) was -4.35%. The growth inhibition [6, 7] was -4%, the growth inhibition [6, 8] was -3% and the growth inhibition ([6]; at 50.0 µM) was -4.55%.
For COc1ccc2c(c1)[n+]([O-])c(S(=O)(=O)c1ccc(C)cc1)c(N)[n+]2[O-], the growth inhibition [1, 7] was 4%, the growth inhibition [1, 8] was 80% (active) and the growth inhibition ([1]; at 50.0 µM) was 99.2% (active). The growth inhibition [2, 7] was 18%, the growth inhibition [2, 8] was 80% (active) and the growth inhibition ([2]; at 50.0 µM) was 98.8% (active). The growth inhibition [3, 7] was 35%, the growth inhibition [3, 8] was 96% (active) and the growth inhibition ([3]; at 50.0 µM) was 96% (active). The growth inhibition [4, 7] was 16%, the growth inhibition [4, 8] was 66% and the growth inhibition ([4]; at 50.0 µM) was 99% (active). The growth inhibition [5, 7] was 50%, the growth inhibition [5, 8] was 96% (active) and the growth inhibition ([5]; at 50.0 µM) was 99% (active). For the same compound, the growth inhibition [6, 7] was 36%, the growth inhibition [6, 8] was 95% (active) and the growth inhibition ([6]; at 50.0 µM) was 99% (active).
With O=C1/C(=C/c2ccc(Cl)c(Cl)c2)CN(C(=O)CCN2CCOCC2)C/C1=C\c1ccc(Cl)c(Cl)c1 the growth inhibition [1, 7] was 99% (active), the growth inhibition [1, 8] was 86% (active) and the growth inhibition ([1]; at 50.0 µM) was 41%. For the same compound, the growth inhibition [2, 7] was 99% (active), the growth inhibition [2, 8] was 94% (active) and the growth inhibition ([2]; at 50.0 µM) was 85.8% (active). For the same compound, the growth inhibition [3, 7] was 99% (active), the growth inhibition [3, 8] was 92% (active) and the growth inhibition ([3]; at 50.0 µM) was 85.2% (active). For the same compound, the growth inhibition [4, 7] was 90% (active), the growth inhibition [4, 8] was 89% (active) and the growth inhibition ([4]; at 50.0 µM) was 87.3% (active). For the same compound, the growth inhibition [5, 7] was 99% (active), the growth inhibition [5, 8] was 89% (active) and the growth inhibition ([5]; at 50.0 µM) was 89% (active). The growth inhibition [6, 7] was 99% (active), the growth inhibition [6, 8] was 88% (active) and the growth inhibition ([6]; at 50.0 µM) was 87.5% (active).
In the case of NNc1ccc(Br)cc1, the growth inhibition [1, 7] was 83% (active), the growth inhibition [1, 8] was 98% (active) and the growth inhibition ([1]; at 50.0 µM) was 90.3% (active). The growth inhibition [2, 7] was 83% (active), the growth inhibition [2, 8] was 98% (active) and the growth inhibition ([2]; at 50.0 µM) was 92.2% (active). For the same compound, the growth inhibition [3, 7] was 96% (active), the growth inhibition [3, 8] was 99% (active) and the growth inhibition ([3]; at 50.0 µM) was 92.7% (active). For the same compound, the growth inhibition [4, 7] was 47%, the growth inhibition [4, 8] was 98% (active) and the growth inhibition ([4]; at 50.0 µM) was 90.5% (active). The growth inhibition [5, 7] was 98% (active), the growth inhibition [5, 8] was 96% (active) and the growth inhibition ([5]; at 50.0 µM) was 91% (active). For the same compound, the growth inhibition [6, 7] was 33%, the growth inhibition [6, 8] was 100% (active) and the growth inhibition ([6]; at 50.0 µM) was 89.7% (active).
Work on CSc1nc(COC(=O)NC(C)C)c(COC(=O)NC(C)C)n1-c1ccccc1 yielded a growth inhibition [1, 7] of -12%, a growth inhibition [1, 8] of 11% and a growth inhibition ([1]; at 50.0 µM) of -17.1%. It also gave a growth inhibition [2, 7] of 23%, a growth inhibition [2, 8] of 11% and a growth inhibition ([2]; at 50.0 µM) of 4.2%. It also gave a growth inhibition [3, 7] of -19%, a growth inhibition [3, 8] of -6% and a growth inhibition ([3]; at 50.0 µM) of -6.15%. It also gave a growth inhibition [4, 7] of 13%, a growth inhibition [4, 8] of 4% and a growth inhibition ([4]; at 50.0 µM) of 53.1%. For the same compound, the growth inhibition [5, 7] was 8%, the growth inhibition [5, 8] was 22% and the growth inhibition ([5]; at 50.0 µM) was -12.7%. The growth inhibition [6, 7] was -1%, the growth inhibition [6, 8] was -6% and the growth inhibition ([6]; at 50.0 µM) was 18.9%.
